ssDAF-12 act: S. stercoralis DAF-12 nuclear receptor activators, primary screen, cell-based, luminescence, HEK293, GRIP1 co-expression, lit1-tk-luc; activation, % at 6.8 µM; 370,000 tested, 1% active; HEK293 ssDAF-12/GRIP1 lit1-tk-luc reporter; % of 3 µM dafachronic acid response; Nuclear hormone receptor DAF-12 (Strongyloides stercoralis);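 active means activation above the mean over all tested compounds plus 3 SD, cut at about 0.9% in these data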
hcDAF12 agonist: H. contortus DAF-12 nuclear receptor activators, primary screen, cell-based, luminescence, HEK293, lit1-tk-luc reporter. activation, % at 6.8 µM. AID 652067, 2013. HEK293 hcDAF-12 lit1-tk-luc reporter; 0% DMSO, 100% Δ7-dafachronic acid. 370,000 tested, 1.4% active;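 active means activation above the mean of all tested compounds plus 3 SD, cut at about 5.5% in these data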
hgDAF12 agonist: H. glycines DAF-12 receptor agonists, primary screen, cell-based, luminescence, HEK293, GAL4 fusion, UAS-luciferase. Nuclear hormone receptor DAF-12 (Heterodera glycines), GAL4 fusion. HEK293 GAL4-hgDAF12 UAS-luciferase reporter, agonist luminescence; normalized to butyrate control. activation, % at 6.8 µM. 370,000 tested, 1.8% active;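 active means activation above a cutoff set at the mean of all screened compounds plus 3 SD, cut at about 10% in these data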
DAX1 inh-1: DAX1 (NR0B1) inhibitors, primary screen, cell-based, HEK293, Gal4-DAX1, luciferase luminescence | Nuclear receptor subfamily 0 group B member 1 (Homo sapiens), P51843 | HEK293 Gal4-DAX1 luciferase reporter | inhibition, % at 6.75 µM | 340,000 tested, 0.99% active;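 active means inhibition above the mean over all tested compounds plus 3 SD, cut at about 4.2% in these data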;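 further: inhibition shows as a rise in luminescence from relieved DAX1 repression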
Target sequence (P51843 207-470 limits assumed): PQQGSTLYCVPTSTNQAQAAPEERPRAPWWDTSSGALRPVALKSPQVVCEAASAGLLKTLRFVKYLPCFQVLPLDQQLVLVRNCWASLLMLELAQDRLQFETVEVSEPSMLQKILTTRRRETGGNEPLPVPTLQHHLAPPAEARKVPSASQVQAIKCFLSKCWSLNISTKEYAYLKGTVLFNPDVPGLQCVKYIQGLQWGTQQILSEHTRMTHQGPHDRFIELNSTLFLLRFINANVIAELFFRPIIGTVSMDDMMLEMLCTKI
DAX1 inh-2: DAX1 (NR0B1) inhibitors on StAR promoter, primary screen, cell-based, luminescence, SF-1 (NR5A1), full-length DAX-1 | HEK293T StAR-luciferase reporter, SF-1/DAX-1 repression relief | inhibition, % at 6.8 µM | 370,000 tested, 1.1% active;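 active means inhibition above the mean over all tested compounds plus 3 SD, cut at about 3.6% in these data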;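 further: higher inhibition means more luminescence from relief of DAX-1 repression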
A number is an active result; . = inactive; / = no result given. Only some compounds are listed: those with a hit (about 4.1% of all), similar ones and a draw of the others.

SMILES | ssDAF-12 act | hcDAF12 agonist | hgDAF12 agonist | DAX1 inh-1 | DAX1 inh-2
O=C(CN1C(=O)CCSc2ccccc21)Nc1ccc(F)cc1F | . | . | . | / | .
CCCCn1c(N)c(N(CC(C)C)C(=O)c2cc(Cl)nc3ccccc23)c(=O)[nH]c1=O | 1.1 | . | . | . | .
COc1cccc(-c2ccc(=O)n(CC(=O)NCCN3CCOCC3)n2)c1 | 0.9 | . | . | . | .
COc1ccc(CCNS(=O)(=O)CCNC(=O)c2ccccc2)cc1 | . | . | . | . | .
S=C(NCC1CCCCC1)OC1CCC12CCC(c1ccccc1)CC2 (centres undefined) | . | . | . | / | .
O=C(NC1CCCCN(Cc2cccc(C(F)(F)F)c2)C1=O)c1cccc(C(F)(F)F)c1 (centres undefined) | . | . | . | / | .
COc1cccc(CNC(=O)CCNC(=O)N2CC(=O)Nc3ccccc32)c1 | . | . | . | . | .
CCN1CCN(c2oc(-c3ccco3)nc2C#N)CC1 | . | . | . | / | .
O=C(Nc1ccc(NC(=O)c2ccccc2F)cc1)c1cccs1 | . | . | . | . | 4.2
COc1ccc2[nH]c3c(c2c1)CCN1C(=O)N([C@@H](C)C(=O)NCC2CCCO2)C(=O)[C@]31C (some centres undefined) | . | . | . | 5.7 | .
COc1ccc(NC(=S)N2CCCC2)c(OC)c1 | . | . | . | 4.6 | .
N#CCCn1nc(-c2ccccc2)c2ccccc2c1=O | . | . | . | 5.0 | .
O=C(/C=C/Nc1ccccc1)c1ccccc1 | . | 6.5 | 11 | . | 3.8
Cc1ccc(S(=O)(=O)N2CC[C@@]3(Cc4ccccc4)Cc4ccccc4C[C@@H]23)cc1 | . | . | . | / | /
NC(=O)[C@@H]1CCCN1C(=O)c1cc(COc2ccc3c(c2)CCCC3)on1 | . | . | . | . | 4.5
CCCc1nc2c3ccccc3ccn2c1Cc1cccc(F)c1 | 1.1 | . | . | / | .
Cc1cc(N2CCC(C)CC2)n2ncc(-c3ccccc3)c2n1 | . | . | . | . | .
Cc1ccccc1Cn1nnc(C(=O)Nc2cccc(C)c2C)c1N | . | . | . | . | .
Cc1ccc(-c2nnc(-c3ccc4ccccc4c3)o2)cc1 | . | . | . | . | .
CCN(CCN1CCCC1)C(=O)c1cc(COc2ccccc2SC)on1 | . | . | . | . | .
Cc1cc(N)n2ncc(-c3ccccc3)c2n1 | . | . | 11.1 | . | .
C[C@@H]1CCCCO[C@@H](CN(C)Cc2ccncc2)[C@@H](C)CN([C@H](C)CO)C(=O)c2cc(NC(=O)c3ccccc3)ccc2O1 | . | . | . | 4.8 | .
Cc1cc(NC(=O)CCCC(=O)N(CC(=O)NCCc2ccccc2)Cc2ccc(F)cc2)no1 | 1.1 | . | . | . | .
COc1ccc(C)cc1S(=O)(=O)Nc1ccc2c(c1)N(C(C)=O)CCC2 | . | . | . | . | .
O=C(Nc1ccc(F)cc1F)C1CCN(c2nnc(-n3cccc3)s2)CC1 | . | . | . | / | .
SMILES | ssDAF-12 act | hcDAF12 agonist | hgDAF12 agonist | DAX1 inh-1 | DAX1 inh-2
O=C(c1ccccc1)c1ccc2ccccc2n1 | . | . | . | . | .
Cc1ccc(/C=C/C(=O)Nc2ccc(N(C)C)cc2)o1 | 1.6 | . | . | . | .
Cc1ccc(-c2nnn(CC(=O)N(CC(=O)NC3CCCCC3)c3ccccc3F)n2)o1 | . | . | . | 4.2 | .
O=c1c2ccc(Cl)cc2nc(-c2ccc([N+](=O)[O-])cc2)n1O | . | . | . | . | .
CCOC(=O)N1CCN(C(=O)c2cc(COc3ccc(F)cc3F)on2)CC1 | . | . | . | . | .
Fc1ccc(Cc2nnc(-c3cccs3)o2)cc1 | . | . | . | 4.3 | .
O/N=C(\COc1ccccc1O)c1ccccc1 | . | . | . | . | .
